# Where “and” joins values, the source holds several entries; their conditions need not be identical. Equal entries are not always repeated. A number with no mark means an inactive call. Records with an inconclusive call do not appear. Where a call stands in place of a potency, no number is given. Calls of active or inactive are those of the source. Unless noted, the call rests on the fitted dose curve; in most records, active means well fitted curve in the direction sought with a large enough effect; inconclusive means small, poorly fitted or top-dose-only effect, or another doubt; inactive means no such curve, though single readings can be large; an effect the other way counts as inactive or inconclusive.
# Experiments:
# Tov-21-G = assay: Primary qHTS to identify gynecologic anti-cancer compounds using libraries of approved drugs and bioactive compounds (AID 1345084); settings: Gynecologic cancer cell panel viability, ATPlite luminescence, 48 h; series mostly up to 57.5 µM; further: nearly all actives have a fitted effect of over 55% in size; further: potency means the concentration at half of the fitted maximal effect
# How it was run: (§1)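 Cell viability after 48 h drug treatment, ATPlite luminescence readout; five doses.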
# Tov112D = assay: as above; settings: Gynecologic cancer cell panel viability, ATPlite luminescence, 48 h; series mostly up to 57.5 µM
# How it was run: as §1
# [1] = Drug repurposing screens with cells derived from glioblastoma tumor samples (AID 1345199); settings: GBM patient neurospheres viability, ATP luminescence, 48 h; Potency: tumour line A unless noted; series mostly up to 45.9 µM; further: nearly all actives have a fitted effect of over 40% in size; further: potency means the concentration at half of the fitted maximal effect
# How it was run: (§2)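 Primary testing used CD133+ neurospheres from four GBM patients, seven concentrations, 48 h exposure and ATP-based viability; confirmation added three slower-growing patient lines.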
# astro = assay: as above; settings: viability, ATP luminescence, 48 h; series mostly up to 45.9 µM
# How it was run: as §2
# SKOV3 = assay: Primary qHTS to identify gynecologic anti-cancer compounds using libraries of approved drugs and bioactive compounds (AID 1345084); settings: Gynecologic cancer cell panel viability, ATPlite luminescence, 48 h; series mostly up to 57.5 µM; further: nearly all actives have a fitted effect of over 55% in size; further: potency means the concentration at half of the fitted maximal effect
# How it was run: as §1
# [2] = qHTS assay to identify inhibitors of the type 1 interferon - major histocompatibility complex class I in skeletal muscle: Counter screen cell viability and HiBit confirmation (AID 1347412); settings: iHSKM muscle cells + IFN-b, HiBiT or CellTiter-Glo, 24 h; for activity change, negative = inhibition: at 45.9 µM (top of the series); further: potency means the concentration at half of the fitted maximal effect; on all read-outs here: nearly all actives have a fitted effect of over 60% in size
# How it was run: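 CRISPR HLA-B*08:01-HiBit immortalized human myoblasts (C25cl48) stimulated with 4 ng/ml IFN-beta and compounds (12-point 1:3, top 46 uM final) for 24 h at 37 C. Duplicate plates read by HiBit lytic luminescence or CellTiter Glo ATP.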
# [3] = target: Nuclear receptor subfamily 1 group I member 2 (Rattus norvegicus) (UniProt Q9R1A7); assay: qHTS assay for small molecule activators of the rat pregnane X receptor (rPXR) signaling pathway (AID 651751; call rule not given here); settings: rPXR reporter cells, luciferase (One-Glo), 24 h
# Nuclear receptor subfamily 1 group I member 2 (Rattus norvegicus), sequence (Q9R1A7 whole entry, looked up): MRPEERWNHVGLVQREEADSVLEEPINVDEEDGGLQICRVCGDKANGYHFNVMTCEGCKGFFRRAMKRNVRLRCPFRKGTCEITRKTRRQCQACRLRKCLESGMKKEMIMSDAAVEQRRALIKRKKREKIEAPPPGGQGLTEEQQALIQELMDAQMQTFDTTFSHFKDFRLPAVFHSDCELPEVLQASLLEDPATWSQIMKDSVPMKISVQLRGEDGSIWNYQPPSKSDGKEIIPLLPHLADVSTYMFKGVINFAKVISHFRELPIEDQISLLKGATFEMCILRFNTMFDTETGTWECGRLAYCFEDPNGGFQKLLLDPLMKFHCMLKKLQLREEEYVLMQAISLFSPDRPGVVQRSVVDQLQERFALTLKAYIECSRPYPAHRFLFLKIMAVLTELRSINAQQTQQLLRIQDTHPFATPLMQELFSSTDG
# [4] = qHTS assay for small molecule activators of the human pregnane X receptor (PXR) signaling pathway (AID 720659; call rule not given here); settings: DPX-2 HepG2 CYP3A4-luciferase, 24 h; series mostly up to 92.3 µM
compound,measurement,setting,value
CCC1(CCC(C)C)C(=O)NC(=O)NC1=O,Potency,Tov-21-G,inactive
same,Potency,Tov112D,inactive
same,Potency,[1],inactive
same,Potency,astro,inactive
CCN1CCN(C(=O)Cc2ccc(Nc3ncc(F)c(Nc4ccc(C(=O)Nc5ccccc5Cl)cc4)n3)cc2)CC1,Potency,SKOV3,15.8 µM (active)
same,Potency,Tov-21-G,28.2 µM (active)
same,Potency,Tov112D,2.51 µM (active)
same,Potency,[2]; HiBiT,14 µM (active)
ClC1=C(Cl)[C@]2(Cl)[C@@H]3[C@@H]4C[C@@H]([C@H]5O[C@@H]45)[C@@H]3[C@@]1(Cl)C2(Cl)Cl,Potency,Tov-21-G,inactive
same,Potency,Tov112D,inactive
Cc1ccc(Cl)c(O)c1,Potency,SKOV3,inactive
same,Potency,Tov-21-G,inactive
same,Potency,Tov112D,inactive
same,Potency,[1],inactive
same,Potency,astro,inactive
C=CCC1=C(C)C(OC(=O)C2C(C=C(C)C)C2(C)C)CC1=O (stereo not given),Potency,Tov-21-G,inactive
same,Potency,Tov112D,inactive
COc1ccc(C(c2ccc(OC)cc2)C(Cl)(Cl)Cl)cc1,Potency,Tov-21-G,inactive
same,Potency,Tov112D,inactive
CC(=O)Nc1ccc(OC[C@](C)(O)C(=O)Nc2ccc([N+](=O)[O-])c(C(F)(F)F)c2)cc1,Potency,SKOV3,inactive
same,Potency,Tov112D,inactive
O=C(O)c1cc(Oc2ccc(C(F)(F)F)cc2Cl)ccc1[N+](=O)[O-],Potency,SKOV3,inactive
same,Potency,Tov-21-G,inactive
same,Potency,Tov112D,inactive
same,Potency,[1],inactive
same,max response,[3],2.53%
same,outcome,[4],inactive
CN(C)NC(=O)CCC(=O)O,max response,[3],-0.418% and -0.734%
Nc1ccc(N=Nc2ccccc2)cc1,Potency,[1],inactive
NC1=NC(=O)N2CC12 (stereo not given),Potency,[1],inactive
Nc1ccc(Cl)cc1N,Potency,Tov112D,inactive
O=[N+]([O-])c1cc([N+](=O)[O-])c2ccccc2c1,Potency,Tov-21-G,inactive
same,Potency,Tov112D,inactive
same,Potency,[1],inactive
same,outcome,[4],inactive
Nc1c(Cl)c(Cl)c(Cl)c(Cl)c1Cl,Potency,Tov-21-G,inactive
same,Potency,Tov112D,inactive
same,Potency,[1],inactive
same,Potency,astro,inactive
same,max response,[3],0.456%
same,outcome,[4],inactive
C[N+](C)(C)CC(=O)O,Potency,[1],inactive
Nc1ccc([N+](=O)[O-])cc1,Potency,Tov-21-G,inactive
same,Potency,Tov112D,inactive
same,max response,[3],-0.553%
same,outcome,[4],inactive
O=C(O)C(Cl)Cl,Potency,Tov-21-G,inactive
same,Potency,Tov112D,inactive
same,Potency,[1],inactive
same,Potency,astro,inactive
same,max response,[3],4.19% and -3.77%
same,outcome,[4],inactive
COc1ccc2c(c[n+](C)c3c4cc5c(cc4ccc23)OCO5)c1OC,Potency,[2]; HiBiT,7.01 µM (active)
same,Potency,[2]; Viability,8.83 µM (active)
CC1=C(O)C(=O)C=C2C1=CC=C1[C@@]2(C)CC[C@@]2(C)[C@@H]3C[C@](C)(C(=O)O)CC[C@]3(C)CC[C@]12C,Potency,[2]; HiBiT,0.787 µM (active)
CC1(N2CCC(n3c([C@@H]4CCCNC4)nc4ccccc43)CC2)CCCCCCC1,Potency,Tov112D,22.4 µM (active)
Cc1[nH]nc2ccc(-c3cncc(OC[C@@H](N)Cc4c[nH]c5ccccc45)c3)cc12,Potency,Tov-21-G,0.708 µM (active)
same,Potency,Tov112D,1 µM (active)
same,Potency,[2]; HiBiT,1.11 µM (active)
C[C@]12N[C@H](Cc3ccccc31)c1ccccc12,Potency,[1],inactive
C/C=C(/C)C(=O)O[C@H]1C(C)=C2[C@H]([C@@H]1OC(=O)CCCCCCC)[C@@](C)(OC(C)=O)C[C@H](OC(=O)CCC)[C@@]1(O)[C@H]2OC(=O)[C@@]1(C)O,Potency,Tov112D,0.501 µM (active)
same,Potency,[2]; HiBiT,0.0079 µM (active)
c1ccc(C2(c3ccccc3)CC2C2=NCCN2)cc1 (stereo not given),Potency,[1],inactive
O=C(O)CCCOc1ccc(Cl)cc1Cl,Potency,Tov-21-G,inactive
same,Potency,Tov112D,inactive
same,Potency,[1],inactive
same,max response,[3],8.43%
same,outcome,[4],inactive
O=c1[nH]c2ccc(Cl)cc2c(N[C@@H]2CN3CCC2CC3)c1-c1nc2ccccc2[nH]1,Potency,Tov112D,25.1 µM (active)
same,Potency,[2]; HiBiT,3.52 µM (active)
same,Potency,[2]; Viability,17.6 µM (active)
C[C@]12CC[C@@H]3[C@@H](CCC4=CC(=O)CC[C@@H]43)[C@@H]1CC[C@@H]2OC(=O)CCc1ccccc1,Potency,astro,inactive
CCCCOC(=O)c1ccccc1C(=O)OCc1ccccc1,Potency,Tov-21-G,inactive
same,Potency,Tov112D,inactive
same,Potency,[1],inactive
same,max response,[3],7.11% and 9.37%
NC(=O)CN1CC(O)CC1=O (stereo not given),Potency,[1],inactive
same,Potency,astro,inactive
CCOP(=O)(NC(C)C)Oc1ccc(SC)c(C)c1 (stereo not given),Potency,Tov-21-G,inactive
same,Potency,Tov112D,inactive
same,Potency,[1],inactive
same,max response,[3],6.18% and 2.21%
CCCCCC[C@H]1C(=O)O[C@H](C)[C@H](NC(=O)c2cccc(NC=O)c2O)C(=O)O[C@@H](C)[C@@H]1OC(=O)CC(C)C,"activity change, negative = inhibition",[2]; HiBiT,-17.2%
same,"activity change, negative = inhibition",[2]; Viability,-10.9%
same,outcome,[4],inactive
COc1nn(CSP(=S)(OC)OC)c(=O)s1,max response,[3],-6.79%
same,outcome,[4],inactive
O=[N+]([O-])c1c(Cl)c(Cl)cc(Cl)c1Cl,Potency,Tov-21-G,inactive
same,Potency,Tov112D,inactive
same,Potency,[1],inactive
same,Potency,astro,inactive
same,max response,[3],3.25%
same,outcome,[4],inactive
CCCN1CCC[C@H](c2cccc(O)c2)C1,Potency,[1],inactive
CCNC(=O)C[C@@H]1N=C(c2ccc(Cl)cc2)c2cc(OC)ccc2-n2c(C)nnc21,Potency,Tov112D,inactive
CCCCc1ccc(C(=O)O)nc1,Potency,[1],inactive
CC[C@@]1(O)C(=O)OCc2c1cc1n(c2=O)Cc2cc3ccccc3nc2-1,Potency,[2]; HiBiT,1.76 µM (active) and 1.98 µM (active)
same,"activity change, negative = inhibition",[2]; Viability,-5.85% and -9.34%
Clc1cnc(Oc2ccc(Oc3ncc(Cl)cc3Cl)cc2)c(Cl)c1,max response,[3],9.03%
same,outcome,[4],inactive
OCCCBr,Potency,Tov-21-G,inactive
same,Potency,Tov112D,inactive
same,Potency,[1],inactive
same,Potency,astro,inactive
same,max response,[3],-2.6%
same,outcome,[4],inactive
CC(C)[C@]12O[C@H]1[C@@H]1O[C@]13[C@]1(O[C@H]1C[C@H]1C4=C(CC[C@@]13C)C(=O)OC4)[C@@H]2O,Potency,Tov112D,0.1 µM (active)
same,Potency,[2]; HiBiT,0.0625 µM (active)
same,"activity change, negative = inhibition",[2]; Viability,-10.5%
CN[C@@H]1C[C@@H](c2ccc(Cl)c(Cl)c2)c2ccccc21,Potency,astro,20 µM (active)
same,"activity change, negative = inhibition",[2]; HiBiT,-7.12%
same,"activity change, negative = inhibition",[2]; Viability,-20.4%
CC(C)(O)C(=O)Nc1ccc([N+](=O)[O-])c(C(F)(F)F)c1,max response,[3],-13.9%
CN(C)[C@@H]1C(=O)C(C(N)=O)=C(O)[C@@]2(O)C(=O)C3=C(O)c4c(O)cccc4[C@@](C)(O)[C@H]3[C@H](O)[C@@H]12,Potency,[1],inactive
same,max response,[3],4.53% and -0.0906% and -2.17%

# Source: PubChem BioAssay (NCATS)
